# From PubChem BioAssay (NCI)
# About 83,000 compounds went through this panel and 20% of them were active in at least one assay; those are over-represented in the sample as a whole.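 Values shown are percent growth following 48 h exposure of cells in 96-well plates to a single concentration of compound; below 10 was considered active.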 Calls of active or inactive are those of the source.
# System: NCI-H460 lung
# Experiment: NCI-60 one-dose screen, 48 h (100 = growth as untreated, 0 = no growth, -100 = all killed)
# Conditions: 10 µM
row,Structure (SMILES),growth
1,O=[N+]([O-])C1CC2C=CC1C2 (stereo unspecified),108% (inactive)
2,COc1ccc(C2CC(c3ccc(-c4ccccc4)cc3)=NN2c2ccc(S(N)(=O)=O)cc2)cc1 (stereo unspecified),41.9% (inactive)
3,O=C(Nc1cccc(F)c1)Nc1cccc(Cl)c1,56% (inactive)
4,COc1cc(/C=C2\C(=O)Nc3cc(C)c(O)cc32)cc(OC)c1OC,40% (inactive)
5,COC(=O)c1ccc(Cn2ccc(=O)[nH]c2=O)cc1,114% (inactive)
6,Nc1nc2c(ncn2C2OC3COP(=O)(O)OC4C(COP(=O)(O)OC2C3O)OC(n2cnc3c(N)ncnc32)C4O)c(=O)[nH]1 (stereo unspecified),108% (inactive)
7,COc1cccc(C(=O)NNc2nc(N3CCN(C4CCCCC4)CC3)nc(N3CCN(C(c4ccccc4)c4ccccc4)CC3)n2)c1,46.1% (inactive)
8,O=C(CCCC(=O)N/N=C/c1cc(Cl)ccc1O)N/N=C\c1cc(Cl)ccc1O,10.2% (inactive)
9,COc1ccc2nc(/C=C/c3ccc(N(C)C)cc3)sc2c1,110% (inactive)
10,O=c1cc(CSc2nnc(-c3ccccc3)n2-c2ccc(F)cc2)c2ccc3ccccc3c2o1,100% (inactive)
11,O=C(O)CCCCSCCCCC(=O)O,113% (inactive)
12,C#C[C@]1(O)CC[C@H]2[C@@H]3CC[C@H]4CC(F)(F)CC[C@]4(C)[C@H]3CC[C@@]21C,83.9% (inactive)
13,O=C(OCC1OC(n2cc(C(F)(F)F)c(=O)[nH]c2=O)CC1OC(=O)c1ccc([N+](=O)[O-])cc1)c1ccc([N+](=O)[O-])cc1 (stereo unspecified),31.2% (inactive)
14,COC(=O)c1cnc2c(c1)Oc1ccc(Cl)cc1-c1cc(C)nn1-2,29.5% (inactive)
15,Cn1cnc([N+](=O)[O-])c1/C=C1\Oc2ccc(Cl)cc2C1=O,99.4% (inactive)
16,CCOC(=S)Sc1ccc([N+](=O)[O-])cc1[N+](=O)[O-],106% (inactive)
17,NC(N)=NS(=O)(=O)c1ccc(Nc2ccc3nnc(-c4ccncc4)n3n2)cc1,98.3% (inactive)
18,N#C/C(=C\N1C(=O)/C(=C/c2cccc([N+](=O)[O-])c2)SC1=S)c1nc2ccccc2s1,94.7% (inactive)
19,CC(=O)Nc1ccc(Sc2ccc(NC(C)=O)cc2)cc1,105% (inactive)

row,Structure (SMILES),growth
1,O=C(CCl)N1c2ccccc2Sc2ccc3ccccc3c21,-35.4% (active)
2,Cc1ccc(Cl)cc1Nc1nc(C(F)(F)F)ccc1C(=O)N/N=C/c1c(Cl)cccc1Cl,-0.639% (active)
3,COc1ccc(C2C=C(c3ccc(Cl)c(Cl)c3)N=C3SC(C)=CN32)cc1OC (stereo unspecified),70.2% (inactive)
4,CCn1nc(-c2ccccn2)c2cccnc2c1=S,53.7% (inactive)
5,C=C[C@]1(C)C=C2C(=O)[C@@]3(O)OC(=O)[C@@]4(CCCC(C)(C)[C@H]34)[C@@]2(O)CC1,0.905% (active)
6,CCN(CC)CCCOC(=O)Nc1ccccc1Cl,115% (inactive)
7,O=S(=O)(NC1c2ccccc2Oc2ccccc21)c1cc(Cl)ccc1Cl,105% (inactive)
8,N#Cc1ccc(-n2cnc(NC(=O)[C@H]3CCN(C#N)C3)c2)cc1,15.3% (inactive)
9,CC(=O)n1nc(C(=O)OC(C)(C)C)c2cc(F)c(F)cc21,102% (inactive)
10,O=C1CC[C@@H](C(=O)N[C@H]2CSSC[C@@H](C(=O)NCCc3ccccc3)NC(=O)[C@H](Cc3ccccc3)NC(=O)[C@@H]3CCCN3C(=O)[C@@H]3CCCN3C2=O)N1,101% (inactive)
11,CCc1c(C(=O)NCc2c(O)ccc3cccc(O)c23)[nH]c(C)c1C(C)=O,43.4% (inactive)
12,CS(=O)(=O)Nc1ccc(OCc2nnc(-c3ccc(Cl)cc3)o2)c(F)c1,98.9% (inactive)
13,COc1ccc(-c2nc(-c3nc4ccc(OC)cc4[nH]3)c3ccccn23)cc1,67.7% (inactive)
14,CC(C)c1ncc(CO)n1Cc1c(Cl)cccc1Cl,103% (inactive)
15,NC1CCC(Nc2nc(NCc3ccc(-c4ccco4)nc3)c3ncn(C4CCCC4)c3n2)CC1 (stereo unspecified),4.97% (active)
16,c1ccc(C2CCCCC2)c(OCCCCCN2CCNCC2)c1,4.61% (active)
17,N#Cc1c(-c2ccccc2)nc(SCC(=O)N2CCOCC2)[nH]c1=O,105% (inactive)
18,Cc1cn(C(=O)/C(Cl)=C(/Cl)C(=O)O)c2ccccc12,114% (inactive)
19,C=CCNCCCN1C(=O)c2ccc3c4c(ccc(c24)C1=O)C(=O)N(CCCNCC=C)C3=O,-56.7% (active)

# System: HOP-92 NSCLC
# Experiment: as above
# Conditions: 10 µM
row,Structure (SMILES),growth
1,O=[N+]([O-])C1CC2C=CC1C2 (stereo unspecified),110% (inactive)
2,COc1ccc(C2CC(c3ccc(-c4ccccc4)cc3)=NN2c2ccc(S(N)(=O)=O)cc2)cc1 (stereo unspecified),35.6% (inactive)
3,O=C(Nc1cccc(F)c1)Nc1cccc(Cl)c1,76.7% (inactive)
4,COc1cc(/C=C2\C(=O)Nc3cc(C)c(O)cc32)cc(OC)c1OC,63.6% (inactive)
5,COC(=O)c1ccc(Cn2ccc(=O)[nH]c2=O)cc1,99.3% (inactive)
6,Nc1nc2c(ncn2C2OC3COP(=O)(O)OC4C(COP(=O)(O)OC2C3O)OC(n2cnc3c(N)ncnc32)C4O)c(=O)[nH]1 (stereo unspecified),109% (inactive)
7,COc1cccc(C(=O)NNc2nc(N3CCN(C4CCCCC4)CC3)nc(N3CCN(C(c4ccccc4)c4ccccc4)CC3)n2)c1,45.5% (inactive)
8,O=C(CCCC(=O)N/N=C/c1cc(Cl)ccc1O)N/N=C\c1cc(Cl)ccc1O,24.4% (inactive)
9,COc1ccc2nc(/C=C/c3ccc(N(C)C)cc3)sc2c1,93.3% (inactive)
10,O=c1cc(CSc2nnc(-c3ccccc3)n2-c2ccc(F)cc2)c2ccc3ccccc3c2o1,83.5% (inactive)
11,O=C(O)CCCCSCCCCC(=O)O,96.8% (inactive)
12,C#C[C@]1(O)CC[C@H]2[C@@H]3CC[C@H]4CC(F)(F)CC[C@]4(C)[C@H]3CC[C@@]21C,93.8% (inactive)
13,O=C(OCC1OC(n2cc(C(F)(F)F)c(=O)[nH]c2=O)CC1OC(=O)c1ccc([N+](=O)[O-])cc1)c1ccc([N+](=O)[O-])cc1 (stereo unspecified),69.9% (inactive)
14,COC(=O)c1cnc2c(c1)Oc1ccc(Cl)cc1-c1cc(C)nn1-2,85.6% (inactive)
15,Cn1cnc([N+](=O)[O-])c1/C=C1\Oc2ccc(Cl)cc2C1=O,94% (inactive)
16,CCOC(=S)Sc1ccc([N+](=O)[O-])cc1[N+](=O)[O-],48.6% (inactive)
17,NC(N)=NS(=O)(=O)c1ccc(Nc2ccc3nnc(-c4ccncc4)n3n2)cc1,107% (inactive)
18,N#C/C(=C\N1C(=O)/C(=C/c2cccc([N+](=O)[O-])c2)SC1=S)c1nc2ccccc2s1,8.99% (active)
19,CC(=O)Nc1ccc(Sc2ccc(NC(C)=O)cc2)cc1,83.1% (inactive)

row,Structure (SMILES),growth
1,O=C(CCl)N1c2ccccc2Sc2ccc3ccccc3c21,-78.3% (active)
2,Cc1ccc(Cl)cc1Nc1nc(C(F)(F)F)ccc1C(=O)N/N=C/c1c(Cl)cccc1Cl,-31% (active)
3,COc1ccc(C2C=C(c3ccc(Cl)c(Cl)c3)N=C3SC(C)=CN32)cc1OC (stereo unspecified),47.2% (inactive)
4,CCn1nc(-c2ccccn2)c2cccnc2c1=S,73.4% (inactive)
5,C=C[C@]1(C)C=C2C(=O)[C@@]3(O)OC(=O)[C@@]4(CCCC(C)(C)[C@H]34)[C@@]2(O)CC1,-87.6% (active)
6,CCN(CC)CCCOC(=O)Nc1ccccc1Cl,94.9% (inactive)
7,O=S(=O)(NC1c2ccccc2Oc2ccccc21)c1cc(Cl)ccc1Cl,60.2% (inactive)
8,N#Cc1ccc(-n2cnc(NC(=O)[C@H]3CCN(C#N)C3)c2)cc1,42% (inactive)
9,CC(=O)n1nc(C(=O)OC(C)(C)C)c2cc(F)c(F)cc21,83% (inactive)
10,O=C1CC[C@@H](C(=O)N[C@H]2CSSC[C@@H](C(=O)NCCc3ccccc3)NC(=O)[C@H](Cc3ccccc3)NC(=O)[C@@H]3CCCN3C(=O)[C@@H]3CCCN3C2=O)N1,94.6% (inactive)
11,CCc1c(C(=O)NCc2c(O)ccc3cccc(O)c23)[nH]c(C)c1C(C)=O,32.8% (inactive)
12,CS(=O)(=O)Nc1ccc(OCc2nnc(-c3ccc(Cl)cc3)o2)c(F)c1,88.3% (inactive)
13,COc1ccc(-c2nc(-c3nc4ccc(OC)cc4[nH]3)c3ccccn23)cc1,13.9% (inactive)
14,CC(C)c1ncc(CO)n1Cc1c(Cl)cccc1Cl,93.6% (inactive)
15,NC1CCC(Nc2nc(NCc3ccc(-c4ccco4)nc3)c3ncn(C4CCCC4)c3n2)CC1 (stereo unspecified),-16.3% (active)
16,c1ccc(C2CCCCC2)c(OCCCCCN2CCNCC2)c1,29.4% (inactive)
17,N#Cc1c(-c2ccccc2)nc(SCC(=O)N2CCOCC2)[nH]c1=O,88.9% (inactive)
18,Cc1cn(C(=O)/C(Cl)=C(/Cl)C(=O)O)c2ccccc12,80.4% (inactive)
19,C=CCNCCCN1C(=O)c2ccc3c4c(ccc(c24)C1=O)C(=O)N(CCCNCC=C)C3=O,-21.6% (active)
